Reference: PubChem BioAssay (NCATS)
Inconclusive results are not listed. Calls of active or inactive are those of the source. Calls follow the shape of the dose curve; as a rule, active = well fitted curve in the direction sought with a large enough effect; inconclusive = small, poorly fitted or top-dose-only effect, or another doubt; inactive = no such curve, though single readings can be large; an effect the other way counts as inactive or inconclusive.

Assays:
[1] = Quantitative High-Throughput drug screen in 47 multiple myeloma cell lines against the NCATS MIPE library collection: KMS26_JCRB cell viability assay (AID 1918975); also: nearly all actives have a fitted effect of over 45% in size; also: potency is read from the fitted curve at half-maximal effect
Procedure, shortened: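 Viability readout: CellTiter-Glo luminescence following 5 min room-temperature incubation with reagent. Prior exposure: 48 h, 37C, humidified 5% CO2, 500 cells per well.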

[2] = Quantitative High-Throughput drug screen in 47 multiple myeloma cell lines against the NCATS MIPE library collection: MMM1_PLB cell viability assay (AID 1918976); also: nearly all actives have a fitted effect of over 35% in size; also: potency is read from the fitted curve at half-maximal effect
Procedure, shortened: (§1)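 ATP-based luminescence (CellTiter-Glo, 5 min RT incubation) quantified surviving cells following two days' treatment with MIPE 4.0 agents at 37 °C, 5% CO2.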

[3] = Quantitative High-Throughput drug screen in 47 multiple myeloma cell lines against the NCATS MIPE library collection: OCIMY1_PLB cell viability assay (AID 1918979); also: nearly all actives have a fitted effect of over 35% in size; also: potency is read from the fitted curve at half-maximal effect;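 as to viability: series mostly up to about 46 µM; 100% = DMSO-only wells and 0% = cell-free media-only wells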
Procedure, shortened: as §1

[4] = Quantitative High-Throughput drug screen in 47 multiple myeloma cell lines against the NCATS MIPE library collection: MM1S_ATCC cell viability assay (AID 1918980); also: nearly all actives have a fitted effect of over 45% in size; also: potency is read from the fitted curve at half-maximal effect
Procedure, shortened: as §1

[5] = Quantitative High-Throughput drug screen in 47 multiple myeloma cell lines against the NCATS MIPE library collection: OCIMY7_PLB cell viability assay (AID 1918987); also: nearly all actives have a fitted effect of over 65% in size; also: potency is read from the fitted curve at half-maximal effect
Procedure, shortened: as §1

[6] = Quantitative High-Throughput drug screen in 47 multiple myeloma cell lines against the NCATS MIPE library collection: OPM1_PLB cell viability assay (AID 1918989); also: nearly all actives have a fitted effect of over 40% in size; also: potency is read from the fitted curve at half-maximal effect
Procedure, shortened: as §1

[7] = Quantitative High-Throughput drug screen in 47 multiple myeloma cell lines against the NCATS MIPE library collection: XG6_PLB cell viability assay (AID 1919865); also: nearly all actives have a fitted effect of over 40% in size; also: potency is read from the fitted curve at half-maximal effect
Procedure, shortened: as §1

[8] = Quantitative High-Throughput drug screen in 47 multiple myeloma cell lines against the NCATS MIPE library collection: XG1_PLB cell viability assay (AID 1919866); also: nearly all actives have a fitted effect of over 35% in size; also: potency is read from the fitted curve at half-maximal effect
Procedure, shortened: as §1

[9] = Quantitative High-Throughput drug screen in 47 multiple myeloma cell lines against the NCATS MIPE library collection: VP6_DJ cell viability assay (AID 1919867); also: nearly all actives have a fitted effect of over 40% in size; also: potency is read from the fitted curve at half-maximal effect
Procedure, shortened: as §1

[10] = Quantitative High-Throughput drug screen in 47 multiple myeloma cell lines against the NCATS MIPE library collection: UTMC2_PLB cell viability assay (AID 1919868); also: nearly all actives have a fitted effect of over 55% in size; also: potency is read from the fitted curve at half-maximal effect
Procedure, shortened: as §1

[11] = Quantitative High-Throughput drug screen in 47 multiple myeloma cell lines against the NCATS MIPE library collection: MOLP8_DSMZ cell viability assay (AID 1918977); also: nearly all actives have a fitted effect of over 45% in size; also: potency is read from the fitted curve at half-maximal effect
Procedure, shortened: as §1

[12] = Quantitative High-Throughput drug screen in 47 multiple myeloma cell lines against the NCATS MIPE library collection: NCIH929_DSMZ cell viability assay (AID 1918978); also: nearly all actives have a fitted effect of over 35% in size; also: potency is read from the fitted curve at half-maximal effect
Procedure, shortened: as §1

[13] = Quantitative High-Throughput drug screen in 47 multiple myeloma cell lines against the NCATS MIPE library collection: MM1R_ATCC cell viability assay (AID 1918981); also: nearly all actives have a fitted effect of over 35% in size; also: potency is read from the fitted curve at half-maximal effect
Procedure, shortened: as §1

[14] = Quantitative High-Throughput drug screen in 47 multiple myeloma cell lines against the NCATS MIPE library collection: LP1_DSMZ cell viability assay (AID 1918982); also: nearly all actives have a fitted effect of over 35% in size; also: potency is read from the fitted curve at half-maximal effect
Procedure, shortened: as §1

[15] = Quantitative High-Throughput drug screen in 47 multiple myeloma cell lines against the NCATS MIPE library collection: KMS28PE_JCRB cell viability assay (AID 1918983); also: nearly all actives have a fitted effect of over 35% in size; also: potency is read from the fitted curve at half-maximal effect
Procedure, shortened: as §1

[16] = Quantitative High-Throughput drug screen in 47 multiple myeloma cell lines against the NCATS MIPE library collection: U266_ATCC cell viability assay (AID 1919864)
Procedure, shortened: as §1

[17] = Quantitative High-Throughput drug screen in 47 multiple myeloma cell lines against the NCATS MIPE library collection: L363_DSMZ cell viability assay (AID 1918984); also: nearly all actives have a fitted effect of over 40% in size; also: potency is read from the fitted curve at half-maximal effect
Procedure, shortened: as §1

[18] = Quantitative High-Throughput drug screen in 47 multiple myeloma cell lines against the NCATS MIPE library collection: OCIMY5_PLB cell viability assay (AID 1918988); also: potency is read from the fitted curve at half-maximal effect; nearly all actives have a fitted effect of over 65% in size
Procedure, shortened: as §1

[19] = Quantitative High-Throughput drug screen in 47 multiple myeloma cell lines against the NCATS MIPE library collection: KMS34_JCRB cell viability assay (AID 1918985); also: nearly all actives have a fitted effect of over 40% in size; also: potency is read from the fitted curve at half-maximal effect
Procedure, shortened: as §1

[20] = Quantitative High-Throughput drug screen in 47 multiple myeloma cell lines against the NCATS MIPE library collection: SKMM1_PLB cell viability assay (AID 1919863); conditions: SKMM1 myeloma viability, CellTiter-Glo ATP, 48 h; viability: active compounds read low; also: nearly all actives have a fitted effect of over 35% in size; also: potency is read from the fitted curve at half-maximal effect; as to viability: series mostly up to about 46 µM
Procedure, shortened: as §1

CN1CCN2c3ccccc3Cc3ccccc3C2C1 (stereo unspecified)
active: Potency [1] 26.4 µM | Potency [2] 20.9 µM | Potency [3] 16.6 µM | Potency [4] 13.2 µM | Potency [5] 18.7 µM | Potency [6] 16.6 µM | Potency [7] 10.5 µM | Potency [8] 18.7 µM | Potency [9] 3.72 µM
inactive: Potency [10]

COc1ccc(C2CNC(=O)C2)cc1OC1CCCC1 (stereo unspecified)
inactive: Potency [1] | Potency [11] | Potency [12] | Potency [3] | Potency [13] | Potency [14] | Potency [15] | Potency [6] | Potency [16]
active: Potency [7] 20.9 µM | Potency [9] 14.8 µM

CN1CCN(CCCN2c3ccccc3Sc3ccc(Cl)cc32)CC1
inactive: Potency [3]
active: Potency [1] 26.4 µM | Potency [2] 26.4 µM | Potency [12] 29.6 µM | Potency [13] 26.4 µM | Potency [17] 3.32 µM | Potency [5] 26.4 µM | Potency [18] 26.4 µM | Potency [6] 16.6 µM | Potency [7] 14.8 µM | Potency [8] 14.8 µM | Potency [9] 10.5 µM | Potency [10] 23.5 µM

CN(C)CCC=C1c2ccccc2C=Cc2ccccc21
active: Potency [1] 6.62 µM | Potency [2] 4.18 µM | Potency [13] 18.7 µM | Potency [15] 16.6 µM | Potency [5] 14.8 µM | Potency [6] 18.7 µM
inactive: Potency [12] | Potency [3] | Potency [19]

COc1ccc2[nH]cc(CCNC(C)=O)c2c1
active: Potency [1] 9.35 µM | Potency [4] 0.372 µM | Potency [13] 5.26 µM
inactive: Potency [11] | Potency [12] | Potency [3] | Potency [15] | Potency [5] | viability [20] 123% | Potency [8] | Potency [9]

CCCCc1oc2ccccc2c1C(=O)c1cc(I)c(OCCN(CC)CC)c(I)c1
active: Potency [1] 20.9 µM | Potency [2] 18.7 µM | Potency [11] 23.5 µM | Potency [12] 23.5 µM | Potency [3] 26.4 µM | Potency [13] 18.7 µM | Potency [19] 11.8 µM | Potency [5] 18.7 µM | Potency [6] 18.7 µM | Potency [20] 20.9 µM | Potency [7] 13.2 µM | Potency [8] 10.5 µM | Potency [9] 14.8 µM

NCCc1cnc[nH]1
active: Potency [2] 0.0132 µM | Potency [13] 1.87 µM
inactive: Potency [1] | Potency [12] | Potency [3] | Potency [15] | Potency [6] | Potency [8] | Potency [10]

CN(C)CCCN1c2ccccc2CCc2ccc(Cl)cc21
active: Potency [1] 1.66 µM | Potency [2] 20.9 µM | Potency [12] 0.469 µM | Potency [13] 1.48 µM | Potency [15] 14.8 µM | Potency [5] 0.187 µM | Potency [6] 14.8 µM | Potency [20] 14.8 µM | Potency [7] 0.372 µM | Potency [8] 0.372 µM | Potency [9] 0.935 µM | Potency [10] 0.833 µM

NC(CO)C(=O)NNCc1ccc(O)c(O)c1O (stereo unspecified)
inactive: Potency [12] | Potency [6] | Potency [7] | Potency [8]
active: Potency [1] 33.2 µM | Potency [2] 7.43 µM | Potency [11] 10.5 µM | Potency [3] 26.4 µM | Potency [13] 11.8 µM | Potency [14] 20.9 µM | Potency [19] 26.4 µM | Potency [20] 11.8 µM

CCC1(C)CC(=O)NC1=O (stereo unspecified)
inactive: Potency [1] | Potency [2] | Potency [12] | Potency [3] | Potency [4] | Potency [13] | Potency [15] | Potency [19] | Potency [5] | Potency [6] | Potency [7] | Potency [8]

NC(=O)NO
active: Potency [1] 1.18 µM | Potency [2] 2.09 µM | Potency [11] 3.32 µM | Potency [12] 0.743 µM | Potency [3] 0.662 µM | Potency [4] 0.935 µM | Potency [13] 1.18 µM | Potency [14] 2.64 µM | Potency [15] 2.35 µM | Potency [5] 0.132 µM | Potency [6] 0.833 µM | Potency [20] 10.5 µM | Potency [7] 2.35 µM | Potency [8] 9.35 µM | Potency [9] 1.05 µM | Potency [10] 1.66 µM

NCCCCCC(=O)O
inactive: Potency [1] | Potency [11] | Potency [12] | Potency [3] | Potency [13] | Potency [14] | Potency [15] | Potency [17] | Potency [6] | Potency [7] | Potency [8] | Potency [10]
active: Potency [2] 0.296 µM

CN1C2CCC1CC(OC(=O)C(CO)c1ccccc1)C2 (stereo unspecified)
inactive: Potency [1] | Potency [2] | Potency [11] | Potency [12] | Potency [3] | Potency [13] | Potency [14] | Potency [15] | Potency [5] | Potency [6] | Potency [7] | Potency [8] | Potency [10]

CNCCCC12CCC(c3ccccc31)c1ccccc12
active: Potency [1] 20.9 µM | Potency [2] 20.9 µM | Potency [3] 20.9 µM | Potency [13] 29.6 µM | Potency [14] 20.9 µM | Potency [15] 23.5 µM | Potency [18] 23.5 µM | Potency [6] 23.5 µM | Potency [20] 18.7 µM | Potency [7] 18.7 µM | Potency [8] 26.4 µM | Potency [9] 20.9 µM

O=C1c2c(O)ccc(O)c2C(=O)c2c(NCCNCCO)ccc(NCCNCCO)c21
active: Potency [1] 2.35 µM | Potency [2] 1.48 µM | Potency [11] 1.32 µM | Potency [12] 0.526 µM | Potency [3] 13.2 µM | Potency [13] 0.105 µM | Potency [14] 5.9 µM | Potency [15] 0.935 µM | Potency [19] 2.96 µM | Potency [5] 1.05 µM | Potency [6] 0.935 µM | Potency [20] 2.96 µM | Potency [7] 0.118 µM | Potency [8] 0.332 µM | Potency [9] 0.662 µM
